Reference: PubChem BioAssay (Tox21)
Results filed as inconclusive are left out. A call without a number means that no potency is given here. Calls of active or inactive are those of the source. Calls follow the shape of the dose curve; as a rule, active = well fitted cell-killing curve with a large enough effect in the repeat runs; inconclusive = weak or mixed curves, or effect the other way; inactive = flat fitted curve, though single readings scatter.

Assay: qHTS assay to identify small molecule agonists of the estrogen receptor beta (ER-beta) signaling pathway - cell viability counter screen (AID 1259380); also: nearly all actives have a fitted effect of over 30% in size
Conditions: ER-beta-bla HEK293T viability, CellTiter-Glo luminescence, 16 h; series mostly up to 92.4 µM
From the text: National Center for Advancing Translational Sciences [NCATS]
NIH Chemical Genomics Center [NCGC]
U.S. Environmental Protection Agency [EPA]
National Institutes of Environmental Health Sciences [NIEHS]
National Toxicology Program [NTP]
U.S. Food and Drug Administration [FDA]
Estrogen receptor (ER), a nuclear hormone receptor, plays an important role in development, metabolic homeostasis and reproduction. Two subtypes of ER, ER-alpha and ER-beta, have similar expression patterns with some uniqueness in both types. Endocrine disrupting chemicals (EDCs) and their interactions with steroid hormone receptors like ER causes disruption of normal endocrine function. To identify the compounds that activate ER signaling, an ER beta-UAS-bla GripTite cell line (Life Technologies, Madison, WI, USA) containing a beta-lactamase reporter gene under the control of an UAS response element was used to screen Tox21 10K compound library. The cytotoxicity of the Tox21 compound library against the ER-beta-bla cell line was tested in parallel by measuring the cell viability using CellTiter-Glo assay in the same wells.
Tox21 Assay Protocol Summary:
ER-beta-UAS-bla HEK293T cells were dispensed at 2,000 cells/5 uL of assay medium containing 2% charcoal stripped FBS per well into black wall/clear-bottom 1536-well plates using a Multidrop Combi (ThermoFisher Scientific, Waltham, MA) dispenser. After the assay plates were incubated at a 37C and 5% CO2 for 6 hr, 23 nL of compounds dissolved in DMSO, positive controls or DMSO only was transferred to the assay plate by a Pintool station (Kalypsys, San Diego, CA). The plates were incubated at 37C and 5% CO2 for 16 hr. Then 1 uL of LiveBLAzerTM B/G FRET substrate was added using a BioRAPTR FRD (Flying Reagent Dispenser, Aurora Discovery, San Diego, CA) and then the plates were incubated at room temperature for 2 hours, and fluorescence intensity was measured by an Envision plate reader (PerkinElmer, Shelton, CT). For cell viability readout that measures cytotoxicity, 4 uL/well of CellTiter-Glo reagent was added into the assay plates using a FRD. After 30 min incubation at room temperature, the luminescence intensity in the plates was measured using a ViewLux (PerkinElmer) plate reader.
Potency is read from the fitted curve at half-maximal effect.

| SMILES | Potency |
| --- | --- |
| CCC(Cl)[N+](=O)[O-] (stereo not given) | inactive |
| CNCC(=O)c1ccc(O)c(O)c1 | inactive |
| O=C1OC(CCN2CCCCC2)OC1(c1ccccc1)c1ccccc1 (stereo not given) | inactive |
| OC(Cn1cncn1)(c1ccc(F)cc1)c1ccccc1F (stereo not given) | inactive |
| CCCSC(=O)N(CCC)CCC | inactive |
| CC(C)CC#N | inactive |
| CC(C)(C)NCC(O)c1cc(Cl)c(N)c(Cl)c1 (stereo not given) | inactive |
| CC(C=O)Cc1ccc2c(c1)OCO2 (stereo not given) | inactive |
| C(CCOCC1CO1)COCC1CO1 (stereo not given) | inactive |
| Cc1cccc(C#N)c1 | inactive |
| CNC(=O)Oc1c(C(C)(C)C)cc(C)cc1C(C)(C)C | inactive |
| CCCSC(=O)Cl | inactive |
| CCOP(=O)(OCC)OP(=O)(OCC)OCC | inactive |
| CC1CCC(=O)O1 (stereo not given) | inactive |
| OC(c1ccccc1)(c1ccccc1)C1CCNCC1 | inactive |
| N#CC(O)c1ccccc1 (stereo not given) | inactive |
| COc1ccc(C(=O)N2CCCC2=O)cc1 | inactive |
| N#Cc1ccncc1 | inactive |
| CCSC(=O)N(CC)C1CCCCC1 | inactive |
| OCCBr | inactive |

| SMILES | Potency |
| --- | --- |
| CC(=O)Nc1cc([As](=O)(O)O)ccc1O | inactive |
| O=C(O)c1cccc(Cl)c1 | inactive |
| CCOC(=O)/C=C(C)/C=C/C[C@@H](C)CCCC(C)C | 43.3 µM (active) |
| CC1=NNC(=O)N(/N=C/c2cccnc2)C1 | inactive |
| CC(=O)CC(c1ccc(Cl)cc1)c1c(O)c2ccccc2oc1=O (stereo not given) | inactive |
| COC(=O)COc1ccc(Cl)cc1Cl | inactive |
| COc1cc(C[C@@H](C)N)c(OC)cc1C | inactive |
| C1CCC(C2CCCCC2)CC1 | 38.6 µM (active) |
| Nc1n[nH]c(N)n1 | inactive |
| COCC(=O)N(c1c(C)cccc1C)N1CCOC1=O | inactive |
| CCCCOC(=O)[C@@H](C)Oc1ccc(Oc2ccc(C#N)cc2F)cc1 | inactive |
| Nc1cc2c3c(c1)C(c1ccccc1)=N[C@@H](NC(=O)c1cccnc1)C(=O)N3CC2 | inactive |
| O=C(O)C(Br)CBr (stereo not given) | inactive |
| c1cc[c]([Hg][c]2ccccc2)cc1 | inactive |
| CCOC(=O)N(C)C(=O)CSP(=S)(OCC)OCC | inactive |
| CNNC | inactive |
| N#CCNCC#N | inactive |
| CC(N)=S | inactive |
| O=[N+]([O-])c1cc(Cl)c(Cl)c(Cl)c1 | inactive |
| CCN(CC)C(C)C(=O)c1ccccc1 (stereo not given) | inactive |
